This note sets out measurements from PubChem BioAssay AID1461 (National Center for Advancing Translational Sciences (NCATS), 2008).

Hit rate of the full screen: of about 220,000 compounds, about 2,300 (1%) were called active. About 6% were inconclusive and are not listed. The list comes from a sample in which actives are over-represented; it also holds similar structures and randomly drawn compounds. Entries that show only a call come without a potency. A number with no mark means an inactive call. Calls come from the whole dose curve; as a rule, active = well fitted inhibition curve with a large enough effect; inconclusive = small, poorly fitted or top-dose-only effect, or effect the other way; inactive = no such curve, though single readings can be large or run the other way.
Potency is the fitted concentration of half-maximal effect.

Chain of Neuropeptide S receptor (Homo sapiens) (Q6W5P4 whole entry, looked up): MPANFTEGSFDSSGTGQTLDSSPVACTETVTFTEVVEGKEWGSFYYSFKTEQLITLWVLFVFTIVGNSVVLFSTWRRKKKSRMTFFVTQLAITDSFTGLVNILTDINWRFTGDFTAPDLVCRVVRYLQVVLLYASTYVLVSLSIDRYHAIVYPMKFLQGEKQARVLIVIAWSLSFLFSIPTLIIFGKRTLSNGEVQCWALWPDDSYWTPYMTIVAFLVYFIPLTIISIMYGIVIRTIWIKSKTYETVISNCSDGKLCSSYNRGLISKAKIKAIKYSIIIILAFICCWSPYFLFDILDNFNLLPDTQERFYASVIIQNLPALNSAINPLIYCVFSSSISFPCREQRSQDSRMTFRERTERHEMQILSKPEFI

This assay has as its target Neuropeptide S receptor (Homo sapiens) (UniProt Q6W5P4). Kind of assay: qHTS Assay for Antagonists of the Neuropeptide S Receptor: cAMP Signal Transduction. Note: nearly all actives have a fitted effect of over 50% in size. To be noted: CHO-NPSR cells, cAMP TR-FRET, antagonist mode; series mostly up to 38.3 µM. An excerpt: NIH Chemical Genomics Center [NCGC] NIH Molecular Libraries Probe Production centers Network [MLPCN] MLPCN Grant: X01-DA026210-01 Assay Submitter (PI): Heilig, Markus Alexander NCGC Assay Overview: Neuropeptide S receptor (NPSR), previously known as GPR154, is a recently de-orphanized G protein coupled receptor. Its endogenous ligand is the 20 amino acids peptide Neuropeptide S (NPS). […] NPS and its receptor are found in various tissues. Specifically they are highly expressed in brain areas that have been implicated in modulation of arousal, stress and anxiety. Central administration of NPS in mice produces an unusual profile of activity by inducing wakefulness and arousal, while at the same time suppressing anxiety. Therefore, NPSR may represent a novel drug target for the treatment of sleep and anxiety disorders. To identify NPSR antagonists, we developed a cell-based cAMP assay. NPS can stimulate the production of cAMP in Chinese hamster ovary cells stably expressing NPS receptor. This change in intracellular cAMP level can be detected by a homogeneous LANCE cAMP assay based on the TR-FRET (time resolved fluorescence resonance energy transfer) between a europium-labeled cAMP tracer complex and a cAMP-specific antibody labeled with Alexa Fluor 647. The europium-labeled cAMP tracer complex is formed by the tight interaction between Biotin-cAMP (b-cAMP) and streptavidin labeled with Europium-W8044 chelate (Eu-SA). Light pulse at 320 nm excites the europium of the cAMP tracer and the energy emitted is transferred to the Alexa molecule bound to the cAMP antibody, generating a TR-FRET signal at 665 nm. Residual energy from the europium will produce a light at 620 nm. The native unlabeled cAMP from cell lysates competes with the europium-cAMP tracer for antibody binding and reversely reduces the emission signal of Alexa by interrupting FRET between the two labeled molecules. Both emission signals from the FRET donor (620 nm) and the acceptor (665 nm) can be detected by a plate reader in the TRF mode. Expression of result in fluorescence ratio (665 nm/620 nm) helps to normalize differences due to cell density and reagent dispensing. This assay was successfully optimized to a 1536-well plate format.
NCGC Assay Protocol Summary: A Chinese hamster ovary (CHO) cell line stably expressing the NPS receptor (CHO-NPSR) was obtained from Dr. Heilig lab at NIAAA and maintained in F-12 Kaighn's media (Invitrogen, Carlsbad, CA, 21127) supplemented with 10 % FBS, 100 units/ml penicillin, 100 ug/ml streptomycin and 250 ug/ml geneticin at 37C, 5% CO2 in a humidified atmosphere. Before the assay, aliquots of cells were frozen and stored at -135C. The assay was performed in 1536-well format. Data are reported for both the ratio of the two emission wavelengths, and also for the component 'donor' channel, Em2=620. Data were normalized to the controls for basal activity (DMSO only) and 100% inhibition (No NPS control). IC50 values were determined from concentration-response data modeled with the standard Hill equation. NPS 1536-well assay protocol: (1) Fresh or frozen CHO-NPSR cells were suspended in F-12 Kaighn's media supplemented with 10 % FBS, 100 units/ml penicillin and 100 ug/ml streptomycin. Cells were plated at 4 ul/well (1200 cells) to white, tissue culture treated 1536-well plates, and then cultured at 37C, 5 % CO2 for 16 to 30 hours. (2) Add 23 nl/well of compound in DMSO solution. The final titration for each compound was between 0.6 nM and 46 uM. (3) Add 1 ul of stimulation reagent (1X HBSS buffer, 5 mM HEPES, 0.1% BSA, 500 uM RO-201724 (Sigma-Aldrich, B8279), 1.5% Alexa 647-labeled anti-cAMP antibody (from Perkin Elmer), 100 nM NPS) (4) Incubation at 37C, 5 % CO2 for 60 min. (5) Add 1 ul/well detection reagent. Detection reagent was prepared by adding biotin labeled cAMP (4%), streptavidin labeled with Europium-W8044 chelate (1.33%) and TritonX-100 (1%) to detection buffer. […]
In general terms: Quantitative high-throughput screening tests each substance at several concentrations.
Consider `COC(=O)c1cn(C(=O)c2ccc(Cl)cc2)c2ccccc12`, for which the Potency result was “inactive”.

For the compound `CC1=CC2=NC(=O)/C(=C/c3coc4ccccc4c3=O)C(=N)N2O1`, the Potency result was “inactive”.

In the case of `COc1ccc(C(CCN(Cc2ccc(OC)c(OC)c2)C(=O)CCl)c2ccccc2)cc1` (stereo unspecified), the Potency was 5.01 µM (active).

For the compound `COc1ccc(NC(=O)/C(Cl)=C(/Cl)S(=O)Cc2ccc(C)cc2)cn1` (stereo unspecified), the Potency was 1 µM (active).

Turning to `CSCC[C@H](NC(=O)CCCn1nnc2ccccc2c1=O)C(=O)O`, the Potency result was “inactive”.

In the case of `Cc1ccccc1NC(=O)c1ccccc1`, the Potency entry is “inactive”.

Consider `CC1CC2=C(CC1/C=N/NC(N)=S)C(C)(C)CCC2` (stereo unspecified), for which the Potency is 12.6 µM (active).

With `COc1ccc(NC(=S)Nc2ccccc2Cl)cn1`, the Potency entry was “inactive”.

In the case of `Cc1cc(C)c2[nH]c(=O)c(C(c3nnnn3Cc3ccc4c(c3)OCO4)N3CCCC3)cc2c1` (stereo unspecified), the Potency entry was “inactive”.

`O=c1ccnc(Nc2ccc(Cl)cc2)[nH]1`: the activity change, negative = inhibition was 1.3% [at 7.67 µM].

As to `COc1ccc(S(=O)(=O)Nc2ccc(O)c(Sc3nc4ccccc4s3)c2)cc1`, the Potency entry is “inactive”.

In the case of `COc1ccc(C2/C=C\CN(S(=O)(=O)c3cccs3)CC(=O)N2Cc2ccc(F)cc2)cc1` (stereo unspecified), the Potency entry was “inactive”.

On to `CCOC(=O)c1cc(NC(=O)c2ccc(Cl)cc2)c(=O)oc1-c1ccccc1`, for which the Potency result is “inactive”.

As to `COc1cc(C(CCN2CCN(c3ccccc3)CC2)c2c(OC)cc(OC)c3ccc(=O)oc23)cc(OC)c1OC` (stereo unspecified), the Potency was 10 µM (active).

As for `CC(NCc1ccccc1OC1CCCC1)c1ccccc1` (stereo unspecified), the Potency result was “inactive”.

Consider `O=C1CCC(=O)N(O)CCCCCNC(=O)CCC(=O)N(O)CCCCCNC(=O)CCC(=O)N(O)CCCCCN1`, for which the Potency result is “inactive”.

On to `O=C(CC(=O)Nc1ccc(Cl)c(Cl)c1)N/N=C/c1ccc(O)cc1`, for which the Potency result was “inactive”.

Turning to `Cc1noc(C)c1S(=O)(=O)Nc1cc(C(F)(F)F)ccc1N1CCOCC1`, the Potency entry is “inactive”.

On to `CN(c1ccccn1)c1ncnc2[nH]ncc12`, for which the Potency entry is “inactive”.

On to `O=C(Cc1nc2ccccc2[nH]c1=O)c1ccc(Cl)cc1`, for which the Potency entry was “inactive”.

Turning to `CCOC(=O)c1ccc(NC(=O)c2nc[nH]c2C(=O)N[C@@H](CCCCNC(=O)OC(C)(C)C)C(=O)OC(C)(C)C)cc1`, the Potency result is “inactive”.

As for `NC(=O)NC(=O)CSc1nc2cc([N+](=O)[O-])ccc2n1-c1cccc(C(F)(F)F)c1`, the Potency result is “inactive”.

In the case of `CC(=O)O[C@]1(C(C)=O)CC[C@H]2[C@@H]3C=C(C)C4=CC(=O)CC[C@]4(C)[C@H]3CC[C@@]21C`, the Potency is 3.98 µM (active).

On to `S=C(NCCc1ccccc1)Nc1ccccc1`, for which the Potency entry is “inactive”.

For the compound `O=C(Nc1ccc(Sc2ccc(Br)cc2)cc1)c1ccco1`, the activity change, negative = inhibition is -22.6% [at 46.1 µM].

Consider `O=C1CN(c2nc(-c3ccccc3)c3cc(Br)ccc3n2)c2ccccc2N1`, for which the Potency is 6.31 µM (active).

In the case of `CC(=O)NCc1ccc(S(=O)(=O)NC2CCN(Cc3ccccc3)CC2)cc1`, the Potency entry is “inactive”.

As for `CC1(C)CCCC2=C1CC1C(=O)N(c3ccccc3)C(=O)C1C2` (stereo unspecified), the Potency entry was “inactive”.

On to `COc1ccccc1P(=O)(c1ccccc1)c1ccccc1NC(C)=O` (stereo unspecified), for which the Potency entry is “inactive”.

For the compound `COc1ccc(CN2C(=O)C(C)S/C2=N/N=C/c2ccco2)cc1` (stereo unspecified), the Potency entry is “inactive”.

On to `C/C(CC(=O)NC(C)c1ccccc1)=N\NC(N)=S` (stereo unspecified), for which the Potency entry was “inactive”.

Consider `COC(=O)c1cc(NC(=O)c2ccco2)ccc1N1CCOCC1`, for which the Potency result was “inactive”.

Regarding `C/C(Cc1ccccc1)=N\NC(=O)CNC(=O)c1ccc2c(c1)OCCO2`, the Potency result was “inactive”.

As for `COc1ccc(Nc2cc(Cl)ccc2C(=O)O)cn1`, the Potency result is “inactive”.

On to `COc1cccc(OC)c1CN(C)C(=O)c1cnccc1C(F)(F)F`, for which the Potency result was “inactive”.

Regarding `COC(=O)c1ccc(COc2ccc(/C=N/NC(=O)C(=O)Nc3ccc(OC)cc3)cc2OC)o1`, the Potency result was “inactive”.

Regarding `O=C(CC(O)(C(F)(F)F)C(F)(F)F)Nc1ccc(Cl)c(Cl)c1`, the Potency was 6.31 µM (active).

As to `COc1ccccc1C1/C(=C(/O)c2ccc(OC(C)C)cc2)C(=O)C(=O)N1c1cc(C)on1` (stereo unspecified), the Potency result is “inactive”.

Take `COc1cc(NC(=O)COc2ccccc2Cl)ccc1NC(=O)C(C)C`: the Potency result was “inactive”.

As for `Cc1ccc(NC(=O)C/C(N)=N/O)cc1Cl`, the activity change, negative = inhibition was -0.778% [at 7.67 µM].

For the compound `O=C(Nc1ccccc1)/C(=C/c1ccc([N+](=O)[O-])cc1)NC(=O)c1ccccc1`, the Potency result is “inactive”.

For the compound `Cc1ccc(S(=O)(=O)/N=C(/NC(=S)Nc2c(C)n(C)n(-c3ccccc3)c2=O)c2ccccc2)cc1`, the Potency result is “inactive”.

On to `Cc1ccccc1Nc1scc(-c2ccc(Br)cc2)[n+]1-c1ccccc1C`, for which the Potency was 10 µM (active).

In the case of `O=S(=O)(c1ccc(F)cc1)N1CC=C(c2ccccc2)CC1`, the activity change, negative = inhibition was -0.503% [at 7.67 µM].

Turning to `Cc1nc(=O)c(-c2ccccc2)c(C)n1-c1ccc(Br)cc1`, the Potency result was “inactive”.

Take `O=C(Nc1ccc(Cl)cc1)/C(=C1\CCCN1)[N+](=O)[O-]`: the Potency result was “inactive”.

For the compound `O=C(Cn1cnc2cc([N+](=O)[O-])ccc2c1=O)NC(=O)NCc1ccccc1`, the Potency result was “inactive”.

Take `O=C(Nc1ccc2c(c1)OCCO2)c1ccoc1`: the Potency result was “inactive”.

As for `O=c1[nH]nc(SCCS(=O)(=O)c2ccc(F)cc2)n1-c1ccccc1C(F)(F)F`, the Potency result was “inactive”.

For the compound `COCCN(Cc1cc2cc3c(cc2nc1Cl)OCO3)C(=O)c1cccc(C)c1`, the Potency entry is “inactive”.

With `CCC(=O)/C(=C(/O)c1ccccc1)c1nc2ccccc2[nH]1`, the Potency result is “inactive”.
